{"source": "PubChem BioAssay (Tox21)", "note": "Calls of active or inactive are those of the source. Entries that show only a call come without a potency. Calls follow the shape of the dose curve; as a rule, active = well fitted activation curve with a large enough effect in the repeat runs; inconclusive = weak or mixed curves; inactive = flat fitted curve, though single readings scatter.", "data": [{"assay": "A CellTox Green Cytotoxicity Assay to monitor cytotoxicity in HEK293 cells - 0 hour (AID 1224869); also: nearly all actives have a fitted effect of over 50% in size", "conditions": "CellTox Green fluorescence; series mostly up to 76.8 µM", "text": "National Center for Advancing Translational Sciences [NCATS]\nNIH Chemical Genomics Center [NCGC]\nU.S. Environmental Protection Agency [EPA]\nNational Institutes of Environmental Health Sciences [NIEHS]\nNational Toxicology Program [NTP]\nCell-based models are critical for drug discovery. Determining the natural cytotoxic effects resulting from test compounds is an essential research activity. A CellTox Green Cytotoxicity Assay to monitor cytotoxicity in real time of continues cell culture during 40 hours of the compound treatment was used to screen Tox21 10K library compounds in Hek293 cells. CellTox Green Cytotoxicity Assay is a nonlytic, homogeneous, biofluorescent method to measure cytotoxicity in cell culture after experimental manipulation. The assay system uses a proprietary asymmetric cyanine dye that is excluded from viable cells but preferentially stains the dead cell's DNA. […] Viable cells produce no appreciable increases in fluorescence. Therefore, the fluorescence signal produced by the binding interaction with dead cell DNA is proportional to cytotoxicity.\nThe mixture of Hek293 cell suspension and reagents were dispensed at 600cells/6 ul/well in 1536-well tissue culture treated black solid bottom plates using a Multidrop dispenser. After the assay plates were incubated at a 37 C/5% CO2 incubator for 5 hours, 23 nL of compounds dissolved in DMSO, positive and negative controls was transferred to the assay plate by a pintool work station. The plates were incubated at 37 C for 40 hours. The fluorescence intensity were measured at 0h, 8h, 16h, 24h, 32h and 40h time points using ViewLux plate reader during compound treatment.", "values": [{"smiles": "CC[C@H](NC(=O)c1cc(F)ccc1NS(=O)(=O)c1cccc2cccnc12)c1ccccc1", "Potency": "inactive"}, {"smiles": "COc1cc2[nH]c(=O)[nH]c(=O)c2cc1OC", "Potency": "inactive"}, {"smiles": "CCCCC(CC)C(=O)OCCOCCOCCOCCOC(=O)C(CC)CCCC", "note": "(stereo not given)", "Potency": "inactive"}, {"smiles": "C=CC(C)(C)CC(=O)OC", "Potency": "inactive"}, {"smiles": "Oc1cc(O)c(Cl)cc1Cl", "Potency": "inactive"}, {"smiles": "CC1CN(c2cc3c(cc2F)c(=O)c(C(=O)O)cn3-c2ccc(F)cc2F)CCN1", "note": "(stereo not given)", "cytotoxicity": "-3.88% [at 6.97 µM] (inactive)"}, {"smiles": "CCc1c2c(nc3ccc(OC(=O)N4CCC(N5CCCCC5)CC4)cc13)-c1cc3c(c(=O)n1C2)COC(=O)[C@]3(O)CC", "Potency": "inactive"}, {"smiles": "CCCCCCCC/C=C\\CCCCCCCC(=O)OC", "Potency": "inactive"}, {"smiles": "C(=C\\c1ccccc1)/CN1CCN(C(c2ccccc2)c2ccccc2)CC1", "Potency": "inactive"}, {"smiles": "O=C(N[C@@H](c1ccccc1)[C@@H]1CCCCN1)c1cccc(C(F)(F)F)c1Cl", "Potency": "inactive"}, {"smiles": "CCOC(=N)CC(=O)OCC", "Potency": "inactive"}, {"smiles": "CC1C2CC(CC2C2CCCC(O)C2)C1(C)C", "note": "(stereo not given)", "Potency": "inactive"}, {"smiles": "CC(N)CN", "note": "(stereo not given)", "Potency": "inactive"}, {"smiles": "COc1ccc(CCC(=O)c2c(O)cc(O[C@@H]3O[C@H](CO)[C@@H](O)[C@H](O)[C@H]3O[C@@H]3O[C@@H](C)[C@H](O)[C@@H](O)[C@H]3O)cc2O)cc1O", "Potency": "inactive"}, {"smiles": "CC1=C(/C=C/C(C)=C\\C=C\\C(C)=C\\C(=O)O)C(C)(C)CCC1", "Potency": "inactive"}, {"smiles": "Cc1cc2nc3ccc(=[N+](C)C)cc-3sc2cc1N", "Potency": "inactive"}, {"smiles": "N#C[C@@H]1C[C@@H]2C[C@@H]2N1C(=O)[C@@H](N)C12CC3CC(CC(O)(C3)C1)C2", "Potency": "inactive"}, {"smiles": "NCC1CCCC(CN)C1", "note": "(stereo not given)", "Potency": "inactive"}, {"smiles": "COC(=O)Nc1nc2ccc(C(=O)c3cccs3)cc2[nH]1", "Potency": "inactive"}, {"smiles": "N#C/C(=C1/SC[C@@H](c2ccc(Cl)cc2Cl)S1)n1ccnc1", "Potency": "inactive"}, {"smiles": "C/C(=N/NC(=O)c1ccncc1)C(=O)O", "Potency": "inactive"}, {"smiles": "CC[C@@H]([C@H](C)O)n1ncn(-c2ccc(N3CCN(c4ccc(OC[C@@H]5CO[C@@](Cn6cncn6)(c6ccc(F)cc6F)C5)cc4)CC3)cc2)c1=O", "Potency": "inactive"}, {"smiles": "Cc1nccn1-c1ccc(Sc2cccc(C3(C(N)=O)CCOCC3)c2)cc1", "Potency": "inactive"}, {"smiles": "Nc1ccc(S(=O)(=O)O)cc1", "Potency": "inactive"}, {"smiles": "Cc1ccnc2ccccc12", "Potency": "inactive"}, {"smiles": "CC1CC(O)CC(C)(C)C1", "note": "(stereo not given)", "Potency": "inactive"}, {"smiles": "O=Cc1c(Cl)cccc1Cl", "Potency": "inactive"}, {"smiles": "CC(C)c1nnc2ccc(-c3ocnc3-c3cc(F)ccc3F)cn12", "Potency": "inactive"}, {"smiles": "O=C(O)c1cccc(O)c1", "Potency": "inactive"}, {"smiles": "C[C@@H]1C[C@H]2[C@@H]3CCC4=CC(=O)C=C[C@]4(C)[C@@]3(F)[C@@H](O)C[C@]2(C)[C@H]1C(=O)CO", "Potency": "inactive"}, {"smiles": "CC1(C)O[C@@H]2C[C@H]3[C@@H]4CCC5=CC(=O)C=C[C@]5(C)[C@H]4[C@@H](O)C[C@]3(C)[C@]2(C(=O)CO)O1", "Potency": "inactive"}, {"smiles": "CC(CCO)CCc1ccccc1", "note": "(stereo not given)", "Potency": "inactive"}, {"smiles": "O=C(Nc1ccccc1)Nc1ccccc1", "Potency": "inactive"}, {"smiles": "Cc1ccc(S)cc1", "Potency": "inactive"}, {"smiles": "CC(C)C(OC(=O)c1ccccc1)C(C)(C)COC(=O)c1ccccc1", "note": "(stereo not given)", "Potency": "inactive"}, {"smiles": "CN(C(=O)C(Cl)Cl)c1ccc(OC(=O)c2ccco2)cc1", "Potency": "inactive"}, {"smiles": "COc1ccc([C@@H]2Sc3ccccc3NC(=O)[C@@H]2O)cc1", "Potency": "inactive"}, {"smiles": "COc1cc2ncnc(Nc3ccc(F)c(Cl)c3)c2cc1OCCCN1CCOCC1", "Potency": "inactive"}, {"smiles": "CCN(CC)CCNC(=O)c1ccc(NC(C)=O)cc1", "Potency": "inactive"}, {"smiles": "C[Si](NC1CCCCC1)(NC1CCCCC1)NC1CCCCC1", "Potency": "inactive"}]}]}
